The record followed here is PubChem BioAssay (NCI).

About 83,000 compounds went through this panel and 20% of them were active in at least one assay; those are over-represented in the sample as a whole.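 Results are percent growth after 48 hours of single-concentration exposure. 100 means growth as in untreated cells, lower positive values show inhibition; negative values down to -100 show cell death.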 The source made the active and inactive calls. The calls were made as follows: active = growth percent below 10; inactive = the rest.

The test system of the first experiment is SN12C renal. In words: NCI-60 one-dose screen, 48 h (100 = growth as untreated, 0 = no growth, -100 = all killed). To be noted: 10 µM unless noted.
On to `N#Cc1c(-c2ccccc2Cl)cc(-c2c[nH]c3ccccc23)[nH]c1=O`, for which the growth was 61.5% (inactive).
Same read-out and setting: with `CN1CCN(/C(=N\c2sc(-c3ccccc3)nc2-c2ccccc2)c2ccccc2)CC1` the figure was 82.7% (inactive).
In the case of `COc1ccc(-c2cc(C(=O)NCc3ccccc3)nn2-c2ccc(S(C)(=O)=O)cc2)cc1OC`, the growth was 88.1% (inactive).
On the same count and under the same terms, with `O=C(COc1ccc(NC(=O)Nc2ccc(Cl)c(Cl)c2)cc1)N=Nc1c(O)[nH]c2ccc(Cl)cc12` the figure was -30.4% (active); with `C=C1CC[C@@H]2[C@]3(C)COC(c4cn(-c5ccccc5)nc4-c4ccccc4)O[C@@H]3CC[C@@]2(C)[C@@H]1C/C=C1/C(=O)OC[C@H]1O` (stereo partly specified), -67.1% (active).
On the same count and under the same terms, the figure for `CC(=O)Nc1cccc(-c2nc3cc(-c4ccc(O)cc4)ccc3n2C)c1` is 43.8% (inactive); for `O=C(/C=C/c1ccc(-c2ccccc2)cc1)c1nc2ccccc2n1Cc1ccc(F)cc1` it is 53.9% (inactive); for `Cc1cc2nc3c4ccccc4n(CCNCCN(C)C)c3nc2cc1C` it is 25.3% (inactive).
On the same count and under the same terms, the figure for `c1ccc(-c2csc(Nc3cccc(Nc4nc(-c5ccccc5)cs4)c3)n2)cc1` is 43.4% (inactive); for `O=C(N/N=C/c1ccc(-c2ccc(O)cc2)s1)c1[nH]c2ccc(Br)cc2c1-c1ccccc1` it is 4.89% (active).
For `COCOc1cc2c(=O)c(C)c(C(=O)N[C@@H](Cc3ccccc3)C(O)C(=O)NCc3ccccc3)oc2cc1OC` (stereo partly specified), the growth was 42.7% (inactive).
Consider `COc1cc2oc(-c3cccc(C(=O)Nc4ccc(Cl)cc4)c3)cc(=O)c2c(OCCNC(=O)[C@@H](N)CCC(=O)O)c1OC`, for which the growth is 61.6% (inactive).
Same read-out and setting: the figure for `Cn1cc(-c2nc(N)nnc2-c2c[nH]c3ccc(Br)cc23)c2cccnc21` is 49.8% (inactive).
Still for that read-out and setting: the figure for `O=C1c2c(c3c4cc(F)ccc4oc3c3[nH]c4ccc(Br)cc4c23)C(=O)N1O` is 19.2% (inactive); for `CCCCNC(=S)Nc1ccc(OCc2nc3ccccc3[nH]2)cc1` it is 64.5% (inactive).
Same read-out and setting: the figure for `COc1cc(-c2ccc(/C=N/NC(=O)c3[nH]c4ccc(Br)cc4c3-c3ccccc3)s2)cc(OC)c1OC` is 92.6% (inactive); for `C=C1CC[C@@H]2[C@]3(C)COC(c4cn[nH]c4-c4ccc(C)cc4)O[C@@H]3CC[C@@]2(C)[C@@H]1C/C=C1/C(=O)OCC1O` (stereo partly specified) it is 7.06% (active); for `COc1cc2c(c(OC)c1OC)C(=O)CC(c1cccc(NC(=O)c3cc(N)ccc3Cl)c1)O2` (stereo unspecified) it is 64.6% (inactive).
Turning to `COc1cc2c(c(OC)c1OC)C(=O)CC(c1cccc(NC(=O)c3cccc(NC(=O)[C@H](C)NC(=O)OC(C)(C)C)c3)c1)O2` (stereo partly specified), the growth was 59.9% (inactive).
On the same count and under the same terms, the figure for `C=C1CCC2C3(C)COC(c4cc(F)cc(F)c4)OC3CCC2(C)C1CC(O)C1=CCOC1=O` (stereo unspecified) is 48.1% (inactive); for `O=C(/C=C/c1ccc(O)c(O)c1)NC1CCOC1O` (stereo unspecified) it is 96.4% (inactive); for `C/C(=N\N=C1/C(=O)Nc2ccc(Cl)cc21)c1ccc2c(c1)Nc1ccccc1S2` it is -16.2% (active).
Take `CC(C)CCNC(=O)N/C(N)=N/c1nc2ccccc2s1`: the growth was 73.6% (inactive).
The same measure, in the same setting: the figure for `OCNc1ccc(-n2cnc3cc(-c4ccc(O)cc4)ccc32)cc1C(F)(F)F` is 19.7% (inactive).
`C=C1CCC2C3(C)COC(c4ccc(F)cc4)OC3CCC2(C)C1C/C=C1/C(=O)OCC1O` (stereo unspecified): the growth is -11.3% (active).
Regarding `O=c1[nH]n(C(=S)N/N=C/c2ccccc2Cl)c(=O)c2ccccc12`, the growth is 7.3% (active).
On the same count and under the same terms, the figure for `N#Cc1c(-c2cccc(Cl)c2Cl)cc(-c2ccc3ccccc3c2)[nH]c1=O` is 19.1% (inactive); for `Clc1cccc(Cl)c1/C=C/c1cc(/C=C/c2ccc(Br)cc2)c2ccccc2n1` it is 93.2% (inactive).
On the same count and under the same terms, with `CC(C)c1ccc2c(N)c(C(=O)Nc3ccc(C(F)(F)F)cn3)sc2n1` the figure was 70.5% (inactive); with `CCN(CC)C(=O)N/C(N)=N/c1nc2ccccc2s1`, 50.1% (inactive).
On the same count and under the same terms, the figure for `O=C(COc1ccc(NC(=O)Nc2ccc(Cl)c(Cl)c2)cc1)N=Nc1c(O)[nH]c2ccc([N+](=O)[O-])cc12` is 52.6% (inactive).
As to `Cc1cc2c(cc1Cl)C(=O)/C(=C/c1ccc(F)cc1)O2`, the growth was 82.1% (inactive).
On the same count and under the same terms, with `CCCCOc1ccc(NC(=O)c2sc3nc(C)ccc3c2N)cc1` the figure was 21.1% (inactive); with `O=C1Nc2cc(Cl)ccc2/C1=C/c1cccc(OCc2ccccn2)c1`, -15% (active).
The same measure, in the same setting: with `NS(=O)(=O)c1ccc(N=Nc2c(O)n(CC(=O)Nc3ccccc3Cl)c3ccccc23)cc1` the figure was 27.6% (inactive); with `O=C(Nc1cccc(-n2cnc3cc(-c4ccc(O)cc4)ccc32)c1)C1CC1`, 24.9% (inactive).
With `C=C1CC[C@@H]2[C@]3(C)COC(c4cn[nH]c4-c4ccc(OC)cc4)O[C@@H]3CC[C@@]2(C)[C@@H]1C/C=C1/C(=O)OCC1O` (stereo partly specified), the growth is -14.3% (active).
Still for that read-out and setting: the figure for `CC(=O)Nc1ccc(-c2cn(-c3cccc(C(=O)Nc4ccc(N5CCN(C)CC5)cc4)c3)nn2)cn1` is 80.1% (inactive).

A further experiment relates to UO-31 renal. The description is as above. To be noted: 10 µM unless noted.
In the case of `N#Cc1c(-c2ccccc2Cl)cc(-c2c[nH]c3ccccc23)[nH]c1=O`, the growth was 58.7% (inactive).
The same measure, in the same setting: the figure for `CN1CCN(/C(=N\c2sc(-c3ccccc3)nc2-c2ccccc2)c2ccccc2)CC1` is 82.4% (inactive).
As to `COc1ccc(-c2cc(C(=O)NCc3ccccc3)nn2-c2ccc(S(C)(=O)=O)cc2)cc1OC`, the growth is 77% (inactive).
Regarding `O=C(COc1ccc(NC(=O)Nc2ccc(Cl)c(Cl)c2)cc1)N=Nc1c(O)[nH]c2ccc(Cl)cc12`, the growth was 56.8% (inactive).
With `C=C1CC[C@@H]2[C@]3(C)COC(c4cn(-c5ccccc5)nc4-c4ccccc4)O[C@@H]3CC[C@@]2(C)[C@@H]1C/C=C1/C(=O)OC[C@H]1O` (stereo partly specified), the growth is -78.1% (active).
The same measure, in the same setting: with `CC(=O)Nc1cccc(-c2nc3cc(-c4ccc(O)cc4)ccc3n2C)c1` the figure was 38.4% (inactive).
The same measure, in the same setting: with `O=C(/C=C/c1ccc(-c2ccccc2)cc1)c1nc2ccccc2n1Cc1ccc(F)cc1` the figure was 47.6% (inactive); with `Cc1cc2nc3c4ccccc4n(CCNCCN(C)C)c3nc2cc1C`, -16.5% (active).
The same measure, in the same setting: the figure for `c1ccc(-c2csc(Nc3cccc(Nc4nc(-c5ccccc5)cs4)c3)n2)cc1` is 32.3% (inactive).
As for `O=C(N/N=C/c1ccc(-c2ccc(O)cc2)s1)c1[nH]c2ccc(Br)cc2c1-c1ccccc1`, the growth is 15.2% (inactive).
Still for that read-out and setting: with `COCOc1cc2c(=O)c(C)c(C(=O)N[C@@H](Cc3ccccc3)C(O)C(=O)NCc3ccccc3)oc2cc1OC` (stereo partly specified) the figure was 81.5% (inactive); with `COc1cc2oc(-c3cccc(C(=O)Nc4ccc(Cl)cc4)c3)cc(=O)c2c(OCCNC(=O)[C@@H](N)CCC(=O)O)c1OC`, 80.1% (inactive).
On the same count and under the same terms, the figure for `Cn1cc(-c2nc(N)nnc2-c2c[nH]c3ccc(Br)cc23)c2cccnc21` is 48.9% (inactive).
The same measure, in the same setting: with `O=C1c2c(c3c4cc(F)ccc4oc3c3[nH]c4ccc(Br)cc4c23)C(=O)N1O` the figure was 9.04% (active).
Turning to `CCCCNC(=S)Nc1ccc(OCc2nc3ccccc3[nH]2)cc1`, the growth is 41.1% (inactive).
On the same count and under the same terms, with `COc1cc(-c2ccc(/C=N/NC(=O)c3[nH]c4ccc(Br)cc4c3-c3ccccc3)s2)cc(OC)c1OC` the figure was 96.9% (inactive).
Same read-out and setting: with `C=C1CC[C@@H]2[C@]3(C)COC(c4cn[nH]c4-c4ccc(C)cc4)O[C@@H]3CC[C@@]2(C)[C@@H]1C/C=C1/C(=O)OCC1O` (stereo partly specified) the figure was 4.54% (active); with `COc1cc2c(c(OC)c1OC)C(=O)CC(c1cccc(NC(=O)c3cc(N)ccc3Cl)c1)O2` (stereo unspecified), 51.5% (inactive); with `COc1cc2c(c(OC)c1OC)C(=O)CC(c1cccc(NC(=O)c3cccc(NC(=O)[C@H](C)NC(=O)OC(C)(C)C)c3)c1)O2` (stereo partly specified), 44.1% (inactive).
With `C=C1CCC2C3(C)COC(c4cc(F)cc(F)c4)OC3CCC2(C)C1CC(O)C1=CCOC1=O` (stereo unspecified), the growth was 49.6% (inactive).
On the same count and under the same terms, the figure for `O=C(/C=C/c1ccc(O)c(O)c1)NC1CCOC1O` (stereo unspecified) is 80.4% (inactive).
The same measure, in the same setting: with `C/C(=N\N=C1/C(=O)Nc2ccc(Cl)cc21)c1ccc2c(c1)Nc1ccccc1S2` the figure was 18.2% (inactive); with `CC(C)CCNC(=O)N/C(N)=N/c1nc2ccccc2s1`, 73.7% (inactive).
Still for that read-out and setting: the figure for `OCNc1ccc(-n2cnc3cc(-c4ccc(O)cc4)ccc32)cc1C(F)(F)F` is 13.1% (inactive).
With `C=C1CCC2C3(C)COC(c4ccc(F)cc4)OC3CCC2(C)C1C/C=C1/C(=O)OCC1O` (stereo unspecified), the growth is -90.6% (active).
On the same count and under the same terms, the figure for `O=c1[nH]n(C(=S)N/N=C/c2ccccc2Cl)c(=O)c2ccccc12` is 15.6% (inactive); for `N#Cc1c(-c2cccc(Cl)c2Cl)cc(-c2ccc3ccccc3c2)[nH]c1=O` it is 24.6% (inactive); for `Clc1cccc(Cl)c1/C=C/c1cc(/C=C/c2ccc(Br)cc2)c2ccccc2n1` it is 70.2% (inactive).
As to `CC(C)c1ccc2c(N)c(C(=O)Nc3ccc(C(F)(F)F)cn3)sc2n1`, the growth was 62% (inactive).
Same read-out and setting: the figure for `CCN(CC)C(=O)N/C(N)=N/c1nc2ccccc2s1` is 37.7% (inactive).
Same read-out and setting: with `O=C(COc1ccc(NC(=O)Nc2ccc(Cl)c(Cl)c2)cc1)N=Nc1c(O)[nH]c2ccc([N+](=O)[O-])cc12` the figure was 85.3% (inactive).
Same read-out and setting: with `Cc1cc2c(cc1Cl)C(=O)/C(=C/c1ccc(F)cc1)O2` the figure was -80.7% (active); with `CCCCOc1ccc(NC(=O)c2sc3nc(C)ccc3c2N)cc1`, 1.84% (active).
As to `O=C1Nc2cc(Cl)ccc2/C1=C/c1cccc(OCc2ccccn2)c1`, the growth was 29.7% (inactive).
On the same count and under the same terms, with `NS(=O)(=O)c1ccc(N=Nc2c(O)n(CC(=O)Nc3ccccc3Cl)c3ccccc23)cc1` the figure was 2.95% (active); with `O=C(Nc1cccc(-n2cnc3cc(-c4ccc(O)cc4)ccc32)c1)C1CC1`, 23.4% (inactive).
Same read-out and setting: the figure for `C=C1CC[C@@H]2[C@]3(C)COC(c4cn[nH]c4-c4ccc(OC)cc4)O[C@@H]3CC[C@@]2(C)[C@@H]1C/C=C1/C(=O)OCC1O` (stereo partly specified) is -44.2% (active); for `CC(=O)Nc1ccc(-c2cn(-c3cccc(C(=O)Nc4ccc(N5CCN(C)CC5)cc4)c3)nn2)cn1` it is 100% (inactive).
